Reference: PubChem BioAssay
The source made the active and inactive calls. Unless noted, how the calls were made is not given here.

Assays:
[1] = resazurin metabolic signal in HepG2 cells – cell-based, resazurin fluorescence, 24 h, PK04 Diversity Set, profiling panel (AID 1172); conditions: HepG2 viability, higher = more signal
[2] = budding yeast growth changes without added modifier – OD600, strain BY4716, 24 h, basal condition, primary screen (AID 1173); conditions: S. cerevisiae BY4716 growth, OD600, 24 h; higher = more signal, called active from +8 up or from −8 down
[3] = viability profiling in MM1S myeloma cells – cell-based, resazurin fluorescence, basal, 24 h, PK04 Diversity Set, profiling panel (AID 1174); conditions: higher = more signal, called active from +8 up or from −8 down;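 further: MM1S multiple myeloma cell line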
[4] = target: Dihydroorotate dehydrogenase (quinone), mitochondrial (Plasmodium falciparum (isolate 3D7)) (UniProt Q08210); test: inhibition of P. falciparum DHODH – biochemical, C-terminal His tag, absorbance 600 nm, primary screen (AID 1175); conditions: PfDHODH enzyme, DCIP absorbance 600 nm; higher = more signal, called active from +8 up or from −8 down;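 further: recombinant parasite enzyme with a five histidine tag at its C terminus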
[5] = inhibition of PAO1 biofilm formation – strain PAO1, LB-PBS medium, absorbance 600 nm, primary screen (AID 1176); conditions: P. aeruginosa PAO1 growth/biofilm, A600, 12 h; higher = more signal
[6] = growth modulation of vineyard yeast isolate – strain RM11-1a, OD600, basal, 24 h, primary screen (AID 1177);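 further: cultures grown under basal conditions with no added stressor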; conditions: S. cerevisiae RM11-1a growth, OD600, 24 h; higher = more signal, called active from +8 up or from −8 down
[7] = growth of efflux-deficient E. coli DRC39 – strain DRC39, OD650, 24 h, E. coli filamentation inducers, primary screen (AID 1178);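 further: growth measured as culture turbidity by optical density at 650 nm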; conditions: E. coli DRC39 acrAB, higher = more signal, called active from +8 up or from −8 down
[8] = growth of efflux-deficient E. coli DRC39 – strain DRC39, OD650, 48 h, E. coli filamentation inducers, primary screen (AID 1179);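 further: screen aims at cell division blockers that make cells filament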; conditions: E. coli DRC39 delta-acrAB growth, higher = more signal, called active from +8 up or from −8 down
[9] = viability profiling in RPMI8226 myeloma cells – cell-based, resazurin fluorescence, basal, 24 h, PK04 Diversity Set, profiling panel (AID 1180); conditions: higher = more signal;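 further: RPMI8826 multiple myeloma cell line at 5000 cells per well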
[10] = target: E3 ubiquitin-protein ligase XIAP (Homo sapiens) (UniProt P98170); test: small molecules binding XIAP protein – biophysical, small-molecule microarray, fluorescence 635 nm, primary screen (AID 1181); conditions: higher = more signal;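 further: score merges 667 nm emission and signal to noise over triplicate slides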
[11] = test system: XIP peptide (Xip251-270) binding; test: XIP fragment 251-270 binding compounds – biochemical, small-molecule microarray, fluorescence 635/667 nm, 0.1 µg/mL protein, primary screen (AID 1182); conditions: fluorescent protein binding, 635 nm, higher = more signal, called active from +8 up or from −8 down
[12] = test system: XIP peptide (Xip251-270); test: compounds binding XIP fragment 251-270 – biochemical, small-molecule microarray, fluorescence 635/667 nm, 0.5 µg/mL protein, primary screen (AID 1183); conditions: fluorescence 635 nm, higher = more signal
[13] = blood-stage malaria parasite viability loss – strain 3D7, DAPI fluorescence, 100 nL, primary screen (AID 1184);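 further: parasites grown inside human red blood cells in medium with human serum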; conditions: P. falciparum 3D7 growth, 3 d, higher = more signal
[14] = target: Homeobox protein Hox-A13 (Mus musculus) (UniProt Q62424); test: disruptors of Hoxa13 oligonucleotide interaction – biochemical, fluorescence polarization, labeled oligonucleotide, primary screen (AID 1185); conditions: Hoxa13:DNA binding, 15 min, higher = more signal, called active from +8 up or from −8 down
[15] = blockers of DNA damage checkpoint Chk1 activation – imaging, HeLa, hydroxyurea, phospho-Chk1 antibody, percent positive cells, primary screen (AID 1186); conditions: hydroxyurea-induced phospho-Chk1 immunofluorescence imaging, higher = more signal
[16] = blockers of DNA damage checkpoint Chk1 activation – imaging, HeLa, hydroxyurea, phospho-Chk1 nuclear intensity, primary screen (AID 1187); conditions: hydroxyurea-induced phospho-Chk1 immunofluorescence imaging, higher = more signal

Chain of Dihydroorotate dehydrogenase (quinone), mitochondrial (Plasmodium falciparum (isolate 3D7)) (Q08210 whole entry, looked up): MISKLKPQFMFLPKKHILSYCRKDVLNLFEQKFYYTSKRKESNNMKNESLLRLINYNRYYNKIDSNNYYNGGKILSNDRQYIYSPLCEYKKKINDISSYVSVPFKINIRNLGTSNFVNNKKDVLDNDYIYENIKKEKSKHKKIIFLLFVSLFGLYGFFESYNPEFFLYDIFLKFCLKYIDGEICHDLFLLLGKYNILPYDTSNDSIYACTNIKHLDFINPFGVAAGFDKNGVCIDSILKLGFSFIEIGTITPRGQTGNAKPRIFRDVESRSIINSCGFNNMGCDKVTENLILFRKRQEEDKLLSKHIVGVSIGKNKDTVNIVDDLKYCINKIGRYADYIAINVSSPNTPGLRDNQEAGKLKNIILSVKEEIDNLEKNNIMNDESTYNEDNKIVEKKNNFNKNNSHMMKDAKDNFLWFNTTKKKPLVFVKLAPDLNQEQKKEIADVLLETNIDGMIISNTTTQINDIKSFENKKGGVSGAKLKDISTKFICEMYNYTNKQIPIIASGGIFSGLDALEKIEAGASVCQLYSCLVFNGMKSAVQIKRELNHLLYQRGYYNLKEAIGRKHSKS
Chain of Homeobox protein Hox-A13 (Mus musculus) (Q62424 whole entry, looked up): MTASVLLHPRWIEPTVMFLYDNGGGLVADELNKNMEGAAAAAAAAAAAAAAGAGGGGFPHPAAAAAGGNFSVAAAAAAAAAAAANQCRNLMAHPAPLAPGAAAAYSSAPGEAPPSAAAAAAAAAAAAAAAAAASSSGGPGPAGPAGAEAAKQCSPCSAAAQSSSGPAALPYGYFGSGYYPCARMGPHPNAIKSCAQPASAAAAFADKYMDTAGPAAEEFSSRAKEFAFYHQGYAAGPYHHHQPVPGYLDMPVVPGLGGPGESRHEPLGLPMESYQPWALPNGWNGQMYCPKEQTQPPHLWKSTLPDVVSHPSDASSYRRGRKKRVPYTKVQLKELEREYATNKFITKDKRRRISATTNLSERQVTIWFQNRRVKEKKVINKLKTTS
Chain of E3 ubiquitin-protein ligase XIAP (Homo sapiens) (P98170 whole entry, looked up, the tested form may be a part): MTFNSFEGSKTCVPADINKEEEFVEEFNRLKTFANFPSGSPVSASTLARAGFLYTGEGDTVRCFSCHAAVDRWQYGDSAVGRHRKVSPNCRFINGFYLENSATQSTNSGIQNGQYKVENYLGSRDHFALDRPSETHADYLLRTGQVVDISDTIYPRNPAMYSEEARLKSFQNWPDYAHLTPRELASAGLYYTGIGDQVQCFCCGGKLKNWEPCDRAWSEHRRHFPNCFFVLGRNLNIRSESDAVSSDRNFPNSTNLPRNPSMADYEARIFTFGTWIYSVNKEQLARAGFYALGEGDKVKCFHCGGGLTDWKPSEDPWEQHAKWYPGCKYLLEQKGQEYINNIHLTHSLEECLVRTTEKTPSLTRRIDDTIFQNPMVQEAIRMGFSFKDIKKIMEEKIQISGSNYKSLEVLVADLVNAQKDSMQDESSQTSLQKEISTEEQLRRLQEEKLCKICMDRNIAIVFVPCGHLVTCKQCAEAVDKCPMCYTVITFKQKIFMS

Compound	z-score [1]	z-score [2]	z-score [3]	composite z-score [4]	z-score [5]	z-score [6]	z-score [7]	z-score [8]	z-score [9]	composite z-score [10]	composite z-score [11]	composite z-score [12]	z-score [13]	z-score [14]	z-score [15]	z-score [16]
CCOC(=O)C[C@H]1[C@H](OC(=O)c2ccc(C(=O)c3ccccc3)cc2)[C@@H](NC(=O)c2ccc3ccccc3c2)c2cc(OCCCO)ccc2N1C(=O)c1ccc2ccccc2n1	0.213	-0.628 (inactive)	0.64 (inactive)	0.824 (inactive)	-0.595 (inactive)	0.351 (inactive)	0.571 (inactive)	0.534 (inactive)	0.395	-0.0726	0.27 (inactive)	0.197	-2.68	-1.96 (inactive)	-0.318 (inactive)	0.25 (inactive)
CC(=O)n1cc(C(O)C2C=CC3C(=O)N(c4ccccc4)C(=O)C3N2Nc2ccccc2F)c2ccccc21 (stereo not given)	0.68	-1.34 (inactive)	-0.223 (inactive)	-0.349 (inactive)	1.54 (inactive)	-0.86 (inactive)	0.8 (inactive)	0.86 (inactive)	0.0072	0.439	0.0433 (inactive)	0.752	-0.153	-4.01 (inactive)	-0.0566 (inactive)	0.153 (inactive)
COCCOC(=O)N1C(=O)[C@@]2(c3cc(C#Cc4ccc(OC)cc4)ccc31)[C@H](C(=O)Nc1nc3ccccc3s1)[C@H]1C(=O)O[C@H](c3ccccc3)[C@H](c3ccccc3)N1[C@@H]2c1ccccc1OCCO	1.17	0.86 (inactive)	1.34 (inactive)	-0.882 (inactive)	1.89 (inactive)	0.972 (inactive)	0.285 (inactive)	0.376 (inactive)	1.85	-0.221	0.71 (inactive)	0.594	-1.96	3.56 (inactive)	-0.338 (inactive)	-0.538 (inactive)
COC(=O)[C@H](Cc1ccc(O)cc1)N1CC2=CCCC=C[C@@H]2[C@H]1[C@H](O)Cc1ccccc1	0.969	-2.95 (inactive)	0.658 (inactive)	-0.574 (inactive)	0.106 (inactive)	-0.889 (inactive)	1.34 (inactive)	1.34 (inactive)	0.601	-0.219	-0.0324 (inactive)	0.419	-1.63	-8.16 (active)	-1.09 (inactive)	-1.18 (inactive)
COc1cccc(OC)c1C(=O)O[C@H]1[C@@H]2OC(=O)[C@H](Cc3cccc(Br)c3)C/C=C/C[C@@H](Cc3cccc(Br)c3)C(=O)O[C@H]2[C@@H](OC)O[C@@H]1CO	-0.946	-0.696 (inactive)	-1.11 (inactive)	-0.491 (inactive)	0.277 (inactive)	0.788 (inactive)	-0.0368 (inactive)	0.165 (inactive)	-1.38	0.182	1.02 (inactive)	-0.213	-0.545	-4.16 (inactive)	0.0558 (inactive)	0.0783 (inactive)
COc1ccc(NN2C(C(O)c3ccc(OC)cc3)C=CC3C(=O)N(C4CCCCC4)C(=O)C32)cc1 (stereo not given)	1.52	-0.365 (inactive)	0.363 (inactive)	-0.809 (inactive)	1.05 (inactive)	0.107 (inactive)	-0.447 (inactive)	0.703 (inactive)	0.346	0.229	1.3 (inactive)	0.7	-0.346	-4.51 (inactive)	-1.28 (inactive)	-1.13 (inactive)
COc1ccc(NN2C(C(O)c3cc(C(F)(F)F)cc(C(F)(F)F)c3)C=CC3C(=O)N(C4CCCCC4)C(=O)C32)cc1 (stereo not given)	0.392	0.275 (inactive)	0.0147 (inactive)	-0.0132 (inactive)	1.21 (inactive)	-0.0874 (inactive)	-0.587 (inactive)	0.372 (inactive)	0.283	-0.0669	0.0376 (inactive)	0.752	-0.5	-3.31 (inactive)	-1.14 (inactive)	-2.01 (inactive)
NCCCC[C@@H]1NC(=O)[C@H]2C[C@@H](C(=O)O)[C@@H](c3cccc(OCCO)c3)N2C1=O	-0.578	-0.0349 (inactive)	0.152 (inactive)	-6.64 (inactive)	0.628 (inactive)	1.08 (inactive)	0.191 (inactive)	-0.28 (inactive)	-0.438	0.201	0.505 (inactive)	0.86	-0.0736	6.28 (inactive)	0.0547 (inactive)	-0.62 (inactive)
COc1ccc([Si](C)(C)[C@H]2[C@H](CCO)O[C@@]3(C(=O)N(Cc4ccccc4)c4ccc(N(C=O)c5ccccc5)cc43)[C@@H]2C)cc1	0.0056	1.53 (inactive)	-2.24 (inactive)	-0.363 (inactive)	2.58 (inactive)	5.16 (inactive)	1.28 (inactive)	0.733 (inactive)	-1.28	-0.0668	0.572 (inactive)	0.571	-2.74	-0.799 (inactive)	1.75 (inactive)	1.49 (inactive)
Cc1ccc(S[C@]2(C(=O)NCCCN(C)C)CC(=O)N(Cc3ccccc3Cl)[C@@H]2c2ccc(CO)cc2I)cc1	-0.0565	-2.11 (inactive)	-2.51 (inactive)	0.648 (inactive)	-0.833 (inactive)	0.995 (inactive)	0.165 (inactive)	-0.352 (inactive)	-1.5	-0.133	0.0919 (inactive)	0.856	-0.344	-1.48 (inactive)	-0.0214 (inactive)	0.0301 (inactive)
